Measured values reported in PubChem BioAssay (Tox21).
Results filed as inconclusive are left out. Entries that show only a call come without a potency. Activity calls are given as the source filed them. The call rests on the fitted dose curve; in most records, active means well fitted activation curve with a large enough effect in the repeat runs; inconclusive means weak or mixed curves; inactive means no such curve, though single readings can be large or run the other way.

Experiment: qHTS assay for small molecules that induce genotoxicity in human embryonic kidney cells expressing luciferase-tagged ATAD5 (AID 651632); further: nearly all actives have a fitted effect of over 15% in size
Settings: HEK293T ATAD5-luciferase induction, 16 h; series mostly up to 83.3 µM
Text: U.S. Tox21 Program National Center for Advancing Translational Sciences [NCATS] NIH Chemical Genomics Center [NCGC] U.S. Environmental Protection Agency [EPA] National Institutes of Environmental Health Sciences [NIEHS] National Toxicology Program [NTP] U.S. Food and Drug Administration [FDA] Tox21 Assay Overview: As cancer cells divide rapidly and during every cell division they need to duplicate their genome by DNA replication. The failure to do so results in the cancer cell death. Based on this concept, many chemotherapeutic agents were developed but have limitations such as low efficacy and severe side effects etc. A new cell based assay was developed to find the compounds that effectively block DNA replication either by directly damaging DNA or by inhibiting other cellular mechanisms. Enhanced Level of Genome Instability Gene 1 (ELG1; human ATAD5) protein levels increase in response to various types of DNA damage. Using a luciferase reporter-gene tagged with ATAD5, a cell-based assay [developed by Kyungjae Myung, NHGRI, NIH] was used to measure the induction of ATAD5 in human embryonic kidney cells (HEK293T). So, increase in luciferase activity can be used to identify the compounds that cause genetic stress.
Tox21 Assay Protocol Summary: For genotoxicity screening, 2,000 cells in 5 uL/well were dispensed into white, solid-bottom 1536-well plates using a Multidrop Combi (Thermo Scientific) dispenser. Following transfer of 23 nL compound or DMSO vehicle by a pin tool, the plates were incubated 16 hr at 37C and 5% CO2. 5 ul Amplite (AAT Bioquest, Inc.) was then added to each plate and following 30 min incubation at room temperature, luciferase activity was quantified on a ViewLux CCD-based plate reader.
For `CC1(COc2ccc(CC3SC(=O)NC3=O)cc2)CCCCC1` (stereo not given), the Potency was “inactive”.
In the case of `Cc1cc(SC2=C(O)C[C@@](CCc3ccc(N)cc3)(C(C)C)OC2=O)c(C(C)(C)C)cc1CO`, the Potency is reported as “inactive”.
With `CC/C=C/CCO` the Potency was “inactive”.
In the case of `c1ccc(CN(Cc2ccccc2)Cc2ccccc2)cc1`, the Potency is reported as “inactive”.
For `CC(C)NC(=O)c1ccccc1N`, the Potency was “inactive”.
For `CC(C)Cc1nccs1`, the Potency was “inactive”.
With `Oc1ccc(CCNCCCCCCNCCc2ccccc2)cc1O` the Potency was “inactive”.
With `CC1(C)C(=O)NC(=O)N1CO` the Potency was “inactive”.
For `O=C1c2ccccc2C(=O)C1c1ccc2cc(S(=O)(=O)O)cc(S(=O)(=O)O)c2n1`, the Potency was “inactive”.
With `FC1(F)C(F)(F)C(F)(F)C2(F)C(F)(C1(F)F)C(F)(F)C(F)(F)C1(F)C(F)(F)C(F)(F)C(F)(F)C(F)(F)C12F` (stereo not given) the Potency was “inactive”.
With `OCCc1ccncc1` the Potency was “inactive”.
For `C/C(=C(\CCO)SS/C(CCO)=C(\C)N(C=O)Cc1cnc(C)nc1N)N(C=O)Cc1cnc(C)nc1N`, the Potency was “inactive”.
With `C=CC(=O)NC(C)(C)C` the Potency was “inactive”.
For `O=Cc1ccc([N+](=O)[O-])cc1`, the Potency was “inactive”.
In the case of `CCCC(=O)OCc1ccccc1`, the Potency is reported as “inactive”.
In the case of `Cc1c(Cl)cccc1[N+](=O)[O-]`, the Potency is reported as “inactive”.
For `CC(CCl)OC(C)CCl` (stereo not given), the Potency was “inactive”.
In the case of `N#CCCCC(C#N)CCC#N` (stereo not given), the Potency is reported as “inactive”.
In the case of `CC/C=C\CCO`, the Potency is reported as “inactive”.
With `CC1=C(C)C(=O)C(CCCCC#CCCCC#CCO)=C(C)C1=O` the Potency was “inactive”.
For `CC(C)C/C=C(\C=O)c1ccccc1`, the Potency was “inactive”.
For `CCCCCCCCOCCCN`, the Potency was “inactive”.
For `CC(=O)c1cccnc1`, the Potency was “inactive”.
With `CCCCCCCCCCCCCCCCCCCl` the activation was 2.16% [at 8.08 µM] (inactive).
For `CC[C@H](NC(C)C)[C@H](O)c1ccc(O)c2[nH]c(=O)ccc12`, the Potency was “inactive”.
In the case of `C1CCN(CN2CCCCC2)CC1`, the Potency is reported as “inactive”.
In the case of `N#C[C@@H]1CC(F)(F)CN1C(=O)CNC1CC2CCC(C1)N2c1ncccn1` (stereo not given in full), the Potency is reported as “inactive”.
In the case of `CCCCC(CC)COCCC#N` (stereo not given), the Potency is reported as “inactive”.
With `CCc1cnc(C(=O)O)c(C(=O)O)c1` the Potency was “inactive”.
For `C=CC(=O)OCCCCCCCCCC`, the Potency was “inactive”.
In the case of `Cc1ccc(S(=O)(=O)NC(=O)NC2CCCC2)cc1`, the Potency is reported as “inactive”.
In the case of `O=C(O)COCC(=O)O`, the Potency is reported as “inactive”.
With `C=C[Si]1(C)O[Si](C)(C=C)O[Si](C)(C=C)O[Si](C)(C=C)O1` (stereo not given) the Potency was “inactive”.
For `C=CC(C)(O)CC/C=C(/C)CCC=C(C)C` (stereo not given), the Potency was “inactive”.
In the case of `CCC(C)C1N=C(C)C(C)S1` (stereo not given), the Potency is reported as “inactive”.
With `O=C1OC(=O)C2CC=CCC12` (stereo not given) the Potency was “inactive”.
For `Cc1cc(C)c(C)c(O)c1`, the Potency was “inactive”.
With `Clc1cccc(C(c2ccc3nc[nH]c3c2)n2ccnc2)c1` (stereo not given) the Potency was “inactive”.
With `C/C(=C\C(C)CC(C)CC(C)C)C1CC(=O)OC1=O` (stereo not given) the Potency was “inactive”.
For `N#Cc1ccc(CC(=O)c2cccc(C(F)(F)F)c2)cc1`, the Potency was “inactive”.
